Hits are enriched below; roughly 10% of the tested compounds scored in any of these assays.
Six1-Eya2 blk: qHTS Assay for Inhibitors of the Six1/Eya2 Interaction. AlphaScreen GST-Six1/His-Eya2 binding, biochemical; hits give low values. Homeobox protein SIX1 (Homo sapiens) + Protein phosphatase EYA2 (Homo sapiens), …. hit rate 0.56% among 360,000. AID 651725, 2012. activity change, % (concentration not given with the values); in the data active = activity change below about -65%; inconclusive = mostly about -30% to -63%
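Compounds are tested against tagged Six1 and Eya2 proteins bridged by glutathione donor and nickel acceptor beads; after a one-hour incubation at 37 °C without light, AlphaScreen emission is recorded.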
CtBP-E1A inh: qHTS Assay for Inhibitors of the CtBP/E1A Interaction; CtBP / adenovirus E1A interaction (AlphaScreen); AlphaScreen GST-E1A/His-CtBP binding, 1536-well; hits give low values; activity change, % (concentration not given with the values); hit rate 0.49% among 340,000; AID 651724, 2012; in the data active = activity change below about -65%; inconclusive = mostly about -30% to -63%
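Protein mix (5X: 125 nM each GST-E1A, His-CtBP) was incubated with pinned compound 2 h at 37 deg C in dark, in 50 mM Tris pH 8.0 buffer with 300 mM NaCl. Glutathione donor and nickel acceptor beads followed; AlphaScreen signal read after 1 h.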
HP1b chromo inh: HTS for Inhibitors of HP1-beta Chromodomain Interactions with Methylated Histone Tails. hit rate 0.56% among 390,000. Potency, µM (series often up to 114 µM), usual class: inhibitors. AID 540317, 2011. Chromobox protein homolog 1 (Homo sapiens), P83916. AlphaScreen HP1-beta / biotin-H3K9me3 peptide binding; also: nearly all actives have a fitted effect of over 70% in size
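AlphaScreen: HP1-beta (50 nM) preformed 30 min with biotin-H3(1-18)K9me3 peptide (50 nM) in PBS pH 7.4, 0.01% Tween-20. Compound added for 30 min at RT, then streptavidin donor/nickel chelate acceptor beads (10 ug/mL) for 30 min.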
G9a block: qHTS Assay for Inhibitors of Histone Lysine Methyltransferase G9a. Histone-lysine N-methyltransferase EHMT2 (Homo sapiens), Q96KQ7. G9a H3K9 monomethylation, AlphaScreen, 2 h. Potency, µM (series often up to 102 µM), usual class: inhibitors. hit rate 8.8% among 350,000. AID 504332, 2011; also: nearly all actives have a fitted effect of over 75% in size
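Quantitative HTS format: methyltransferase activity on a biotin-tagged H3K9 peptide is measured by AlphaScreen, using a rabbit anti-monomethyl-H3K9 antibody with streptavidin donor and anti-IgG acceptor beads. Final levels are 20 nM enzyme, 500 nM peptide, 20 uM SAM; 2 h RT.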
BAZ2B block: qHTS Assay for Inhibitors of BAZ2B. AlphaScreen BAZ2B-H3K14Ac peptide displacement. Potency, µM (doses to about 114 µM), usual class: inhibitors. Bromodomain adjacent to zinc finger domain protein 2B (Homo sapiens), Q9UIF8. hit rate 4.4% among 360,000. AID 504333, 2011; also: nearly all actives have a fitted effect of over 60% in size
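Compounds, titrated to a top concentration of 110 uM, were incubated 30 min at room temperature with preformed BAZ2B/acetyl-K14 H3 peptide complex (50 nM each). Proximity signal was measured by AlphaScreen after 20 min with beads.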
JMJD2A Tudor: qHTS Assay for Inhibitors of JMJD2A-Tudor Domain; Potency, µM (doses to about 114 µM), hits mostly inhibitors; hit rate 4.4% among 390,000; Lysine-specific demethylase 4A (Homo sapiens), O75164; AlphaScreen JMJD2A-Tudor / H3K4me3 peptide binding; also: nearly all actives have a fitted effect of over 50% in size
Large screens that a line does not name were inactive. Unless noted, calls follow the shape of the dose curve; as a rule, active = well fitted inhibition curve with a large enough effect; inconclusive = small, poorly fitted or top-dose-only effect; inactive = no such curve, though single readings can be large or run the other way.

Cc1cccc(-c2nc(SCC(=O)NCC3CCCO3)c3c(=O)n(C)c(=O)n(C)c3n2)c1 (stereo not drawn)	none (no result: Six1-Eya2 blk, CtBP-E1A inh)
CCOC(=O)CCn1c(CC(=O)OCC)nc2ccccc21	G9a block 50.1µM, BAZ2B block inconclusive
O=C(CSc1nc2ccc(Cl)cc2[nH]1)c1c[nH]c2ccccc12	G9a block 20µM
Cc1cc2c(s1)c1cnn(Cc3c(F)ccc(Cl)c3F)c(=O)c1n2C	none (no result: Six1-Eya2 blk, CtBP-E1A inh, HP1b chromo inh, G9a block, BAZ2B block)
CCOC(=O)c1c(C)[nH]c(C)c1S(=O)(=O)N1CCC(C(=O)NCc2ccccc2Cl)CC1	none (no result: Six1-Eya2 blk, CtBP-E1A inh)
Cc1ccc(CNC(=O)Nc2cc(C(=O)NCc3cccc(F)c3)ccc2N2CCCC2)cc1	none (no result: Six1-Eya2 blk, CtBP-E1A inh)
Cc1onc(-c2c(F)cccc2Cl)c1C(=O)Nc1cccc(S(=O)(=O)NCc2ccco2)c1	G9a block 56µM (no result: BAZ2B block)
NC(=O)c1ccccc1NC(=S)NC(=O)c1ccc(Br)o1	G9a block 44.7µM
Cc1ccc2[nH]c(CSc3nnc(NC(=O)COc4ccccc4F)s3)cc(=O)c2c1	none (no result: Six1-Eya2 blk, CtBP-E1A inh)
COc1ccc(NC(=O)Nc2ccccc2SC)cc1	G9a block 50µM
O=C(O)CCC(=O)Nc1ccc(-c2csc(Nc3cccc4ccccc34)n2)cc1	none
Nc1ncc(N=Nc2cc(C(=O)O)ccc2Cl)s1	HP1b chromo inh inconclusive, BAZ2B block 89µM, JMJD2A Tudor inconclusive (no result: CtBP-E1A inh)
OC(C#CCN1CCCC1)c1ccccc1 (stereo not drawn)	G9a block 45µM
CN1CCN(CCCN(Cc2ccco2)C(=S)Nc2ccc(Cl)cc2)CC1	none
CCCCCCCc1n[nH]c(=S)n1Cc1ccccc1	JMJD2A Tudor inconclusive (no result: G9a block)
CCS(=O)(=O)c1ncc(Cl)c(C(=O)N(Cc2ccccc2)c2ccc(OC)cc2)n1	G9a block inconclusive (no result: Six1-Eya2 blk, CtBP-E1A inh)
CC(O)(C#CCN1CCOCC1)c1ccccc1 (stereo not drawn)	G9a block 40µM
COc1ccc(NC(=O)Cn2c(C)cc(=O)c3ccccc32)cc1	none (no result: CtBP-E1A inh)
COc1ccc(S(=O)(=O)NNC(=O)c2csc(-n3nc(C)cc3C(F)(F)F)n2)cc1OC	G9a block 35.5µM, BAZ2B block inconclusive
O=C(c1csc(Nc2cccc3ccccc23)n1)N1CCCC1	BAZ2B block 40µM
CC1CCc2c(sc(NC(=O)c3nc4ncccn4n3)c2C#N)C1 (stereo not drawn)	HP1b chromo inh inconclusive, G9a block 3.2µM, JMJD2A Tudor inconclusive
Cc1cc(Cl)c(OCCCSc2nc(C)cc(=O)[nH]2)c(Br)c1	none
CCOC(=O)C1=C(O)C(=O)N(c2ccc(S(N)(=O)=O)cc2)C1c1cccc([N+](=O)[O-])c1 (stereo not drawn)	G9a block inconclusive
CC(C)CC(CSc1ccc(Br)cc1)N1CCN(CCc2ccccc2)CCC1=O (stereo not drawn)	none (no result: Six1-Eya2 blk, CtBP-E1A inh, G9a block, BAZ2B block)
O=C(N/N=C/C(Br)=C\c1ccccc1)c1ccco1	CtBP-E1A inh -82
CCOc1ccc(CNC(=O)CCC(=O)N2CC(C)Sc3ccccc32)cc1 (stereo not drawn)	none (no result: Six1-Eya2 blk, CtBP-E1A inh)
CC(C)(C)c1ccc(NC(=O)C2=CN3CCS(=O)(=O)N=C3C=C2)cc1	G9a block 7.1µM
COC(=O)c1cc2sccc2n1CC(=O)Nc1ccc(OC)c(OC)c1OC	none
CCOc1cccc2sc(N(CCCN(C)C)C(=O)c3ccc(S(=O)(=O)N4CCCCCC4)cc3)nc12	JMJD2A Tudor inconclusive
COc1ccc(S(=O)(=O)Oc2ccc3ccccc3c2)cc1	none
CCc1ccc(OCC(=O)NCC(c2ccc(Cl)cc2)N2CCOCC2)cc1 (stereo not drawn)	none (no result: Six1-Eya2 blk, CtBP-E1A inh)
COc1cc(C2C(C(C)=O)=C(O)C(=O)N2c2ccc(Br)cn2)ccc1O (stereo not drawn)	BAZ2B block inconclusive, JMJD2A Tudor 89µM
CNCC(O)c1cccc(O)c1 (stereo not drawn)	none (no result: Six1-Eya2 blk, CtBP-E1A inh, HP1b chromo inh, BAZ2B block, JMJD2A Tudor)

Source: PubChem BioAssay
